Assay outcomes as filed in PubChem.
The sample as a whole holds a higher share of hits than the screen did.
FECH block = inhibitors of human ferrochelatase, primary screen, biochemical, purified FECH, Ni-mesoporphyrin absorbance. Ferrochelatase, mitochondrial (Homo sapiens), P22830. Ni-mesoporphyrin absorbance 550 nm. calls only at 10 µM (by protocol). hit rate 3.3% among 20,000. AID 1671448, 2021;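 active means enzyme reaction rate more than 3 SD below the solvent-only control wells on the same plate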;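 further: lower slope than DMSO wells means FECH inhibition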
Target sequence (P22830 whole entry, looked up): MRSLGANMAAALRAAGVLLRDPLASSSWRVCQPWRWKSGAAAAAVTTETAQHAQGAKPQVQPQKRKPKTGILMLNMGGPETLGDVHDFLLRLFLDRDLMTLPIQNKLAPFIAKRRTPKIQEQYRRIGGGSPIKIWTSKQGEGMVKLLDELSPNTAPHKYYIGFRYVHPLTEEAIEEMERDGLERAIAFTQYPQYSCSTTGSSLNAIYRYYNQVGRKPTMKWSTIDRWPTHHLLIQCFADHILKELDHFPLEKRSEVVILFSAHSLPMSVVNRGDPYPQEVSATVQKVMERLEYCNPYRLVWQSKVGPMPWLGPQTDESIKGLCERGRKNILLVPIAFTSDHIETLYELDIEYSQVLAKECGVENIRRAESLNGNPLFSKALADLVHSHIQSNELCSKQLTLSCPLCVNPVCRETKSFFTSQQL
Calls only; . = inactive; + = active, no number.

SMILES	FECH block
CC(O)CNc1nc(Nc2cccc(Cl)c2)c2cnn(-c3ccccc3)c2n1 (stereo not given)	.
COc1ccc(CNc2nc3nc(CNc4cccc(Cl)c4)cc(=O)n3[nH]2)cc1	.
COc1ccc(C(=O)Nc2ccccc2SCc2cc(=O)n3c(ncn3C(C)C)n2)cc1	.
COc1ccc(-c2ccc(=O)[nH]n2)cc1S(=O)(=O)Nc1cc(C)c(Br)cc1C	.
Cc1cccc(N2C(=O)N(Cc3ccc(C)c(C)c3)c3ccccc3S2(=O)=O)c1	+
CC(C)Cn1nc(C(=O)O)c2c1CCC(N1CCOc3ccccc3C1)C2 (stereo not given)	.
CCOCc1nccc(-c2cc(C(=O)O)ccn2)n1	+
Cc1cccc(CN2CCCN(CC(=O)Nc3ccccc3F)S2(=O)=O)c1	+
CCN1CCN(Cc2cc(=O)n3[nH]c(-c4ccccc4C)nc3n2)CC1	.
Cc1cc(C)c(NS(=O)(=O)c2cc(N3C(=O)CCS3(=O)=O)ccc2C)c(Cl)c1	.
Cc1cc(C2CCC2)nc(N2CCC3(CCNC(=O)CC3)CC2)n1	.
COc1cccc(NC(=O)CN2CCCN(Cc3cccc(C)c3)S2(=O)=O)c1	+
CCCc1cnc(C)nc1NC1CC(=O)N(Cc2ccccc2Cl)C1 (stereo not given)	.
COc1ccc(S(=O)(=O)NCCn2c(-c3ccc(C)cc3)nc3cccnc32)cc1	.
Cc1cc(C)cc(Nc2nc(N(C)C)nc3c2cnn3-c2ccccc2)c1	.
Cc1ccc(N2C(=O)N(Cc3cc(F)cc(F)c3)c3ccccc3S2(=O)=O)c(C)c1	+
O=C(NCc1ccccc1)c1nc[nH]c1C(=O)N1CCCCC1	.
CN(CCO)c1nc(Nc2ccc(Cl)cc2)c2cnn(-c3ccccc3)c2n1	+
O=C(CCN1CCN(CCc2ccncc2)CC1)NC1CCCCCC1	.
Cc1ccc(CN2CCCN(CC(=O)Nc3ccc(C)cc3Cl)S2(=O)=O)cc1	.
CCc1[nH]c2ccc(CNC(=O)c3ccn4nnnc4c3)cc2c1C	.
Cc1cccc(CN2CCCN(CC(=O)Nc3cc(C)ccc3C)S2(=O)=O)c1	.
COc1ccc(NC(=O)CN2CCN(Cc3cccc(C)c3)S2(=O)=O)cc1	+
COc1cccc(NC(=O)CN2CCCN(Cc3cccc(F)c3)S2(=O)=O)c1	.
Cc1ccc(NCc2cc(=O)n3[nH]c(NCc4ccc(F)cc4)nc3n2)cc1	.
SMILES	FECH block
CCCc1nc2nc(CC)[nH]n2c(=O)c1N	.
Cc1cnn(-c2csc(C(N)=O)c2)c1	.
CC(C)=CC(=O)N1C[C@H](N)C[C@H]1C(=O)NC(C)C	.
Cc1ccc(CN(Cc2nc[nH]c2C)C2CC2)s1	.
Cc1ccccc1N1C(=O)N(CC(=O)NC2CCCC2)c2ccccc2S1(=O)=O	.
O=C(NCCn1c(-c2ccncc2)nc2cccnc21)Nc1ccc(Br)cc1F	.
CC1CCCN(CCCNC(=O)C2CCN(c3ncnc4c3nc3n4CCCCC3)CC2)C1 (stereo not given)	.
COc1cccc(NC(=O)N2CCN(c3cc(-c4ccccc4C)ncn3)CC2)c1	.
COCC1(C(=O)N2CCN(c3nc(C)cnc3C)CC2)CCC1	.
CCCCOC(=O)c1ccc(NC(=O)CN2c3ccc(F)cc3-c3ccccc3S2(=O)=O)cc1	+
CC(C)n1cnc2nc(CSc3ccccc3NC(=O)c3cccc(Cl)c3)cc(=O)n21	.
Cc1ccc(S(=O)(=O)N(Cc2ccccc2C)c2nc3nc(C)cc(C)n3n2)cc1	+
COc1ccc(-c2ncc3c(=O)n(Cc4cccc(OC)c4)c(=O)n(C)c3n2)cc1	.
Cc1ccc(-c2nc3cccnc3n2CCNS(=O)(=O)c2c(C)cc(C)cc2C)cc1	.
CC(C)(C)c1ccc(CN2C(=O)N(c3cc(F)ccc3F)S(=O)(=O)c3ccccc32)cc1	.
CC(C)n1cnc2nc(CSc3ccccc3NC(=O)COc3ccccc3F)cc(=O)n21	+
CC1CCN(c2ccc(NC(=O)CN3C(=O)c4ccccc4S3(=O)=O)cc2Cl)CC1	.
CC(Cc1cnccn1)NC(=O)c1cccc(-c2cccc(F)c2)c1 (stereo not given)	.
COc1cc2c(c(OC)c1)C(c1cnc3cc(O)ccc3c1)CC(=O)N2 (stereo not given)	.
O=C(NCCn1c(-c2ccncc2)nc2cccnc21)Nc1ccccc1Br	.
COc1ccc(NC(=O)CN2c3ccc(C(C)C)cc3-c3ccccc3S2(=O)=O)cc1Cl	.
c1ccc(-c2ncn(Cc3noc(C4CCCO4)n3)c2-c2ccsc2)cc1 (stereo not given)	.
CC(CCc1ccccc1)NC(=O)CN1c2ccc(Br)cc2-c2ccccc2S1(=O)=O (stereo not given)	.
Cc1cc(Nc2ccc(OC(=O)CC(C)C)cc2)n2nc(-c3cccnc3)nc2n1	.
Cc1cccc(-c2cc(N3CCN(S(=O)(=O)c4c(C)noc4C)CC3)ncn2)c1	.
SMILES	FECH block
Cc1ccc(Cn2c(CCNC(=O)Nc3ccc(C)cc3)nc3cccnc32)cc1	.
Cc1cccc(N(CC(=O)N(C)Cc2n[nH]c3c2CCCCC3)S(C)(=O)=O)c1	.
Cc1cc(C)cc(S(=O)(=O)Nc2cnc(N(CC(C)C)CC(C)C)c(C(=O)O)c2)c1	.
COc1ccc(CNc2nc3nc(CNc4cccc(C)c4)cc(=O)n3[nH]2)cc1	.
CC(C)=CC(=O)N1CCCN(CC(C)C)CC1	.
COc1ccc(CC(=O)N(Cc2nc3nc(C)cc(C)n3n2)c2ccc(Cl)cc2)cc1	.
Cc1nc(SCC(=O)NCCCN2CCOCC2)n[nH]1	.
O=C(Nc1ccc(CCO)cc1)c1ccc(CN2CCS(=O)(=O)CC2)cc1	.
CCn1c(C2CCCN(C(=O)CCN3CCCO3)C2)nn(C)c1=O (stereo not given)	.
Cc1ccc(-n2ncc3c(-n4nc(C)cc4NC(=O)C4CCCC4)ncnc32)c(C)c1	+
Cc1nn(-c2cc(N3CCCC3)ncn2)c(C)c1CCC(=O)NCc1ccc(Cl)cc1	.
Cc1ccc(OCCN(C)C(=O)c2ccc(Cn3nnnc3C)cc2)c(C)c1	.
Cc1cc(NC(=O)c2ccc(F)c(F)c2)n(-c2ncnc3c2cnn3-c2cccc(C)c2C)n1	.
Cc1cccc(CN2CCN(CC(=O)Nc3c(C)cc(C)cc3C)S2(=O)=O)c1	.
COc1ccc(Nc2nc(N3CCCCC3)nc3c2cnn3-c2ccccc2)cc1	.
Cc1cc2c(c(-c3cc(NC(C)C)ncn3)c1)OC(CN)C2 (stereo not given)	.
CCN1C(SCC(=O)Nc2cccc(C(F)(F)F)c2)=NS(=O)(=O)c2ccccc21	+
CCCc1c(C)nc2ncnn2c1Sc1ccc(NC(=O)c2ccccc2)cc1	.
CC(C)CC(NCc1cn[nH]c1-c1ccc(F)cc1)c1ncnn1C (stereo not given)	.
COc1cccc(CN2CCC(NS(C)(=O)=O)CC2)c1O	.
CCC(NC(=O)c1ccccc1-n1cncn1)c1ccnn1C (stereo not given)	.
CCc1c(C)nc2ncnn2c1Sc1ccc(NC(=O)c2ccc(Br)cc2)cc1	+
CCOc1ccc(NC(=O)CN2CCCN(Cc3cc(C)ccc3C)S2(=O)=O)cc1	+
Cc1ccc(C)c(CN2CC(=O)N(Cc3cccc(C(F)(F)F)c3)c3ccccc3S2(=O)=O)c1	.
COc1cccc(-c2cc(N3CCN(S(=O)(=O)c4cc(Cl)ccc4OC)CC3)ncn2)c1	.
